Source: PubChem
The list is not random: actives were taken first. Their share in the collection is about 2.7%.
IP6K1 inh: inhibitors of human IP6K1 | Q92551 | actives 0.81% (n = 140,000) | IP6K1 kinase, ADP-Glo luminescence, 2 h; stronger effect = lower value | AID 1645851 | activity change, % (series mostly up to about 58 µM); in the data active means activity change below about -25%; further: on the % scale 0 is the no-effect control and ±100 the full control effect
Target sequence (Q92551 whole entry, looked up): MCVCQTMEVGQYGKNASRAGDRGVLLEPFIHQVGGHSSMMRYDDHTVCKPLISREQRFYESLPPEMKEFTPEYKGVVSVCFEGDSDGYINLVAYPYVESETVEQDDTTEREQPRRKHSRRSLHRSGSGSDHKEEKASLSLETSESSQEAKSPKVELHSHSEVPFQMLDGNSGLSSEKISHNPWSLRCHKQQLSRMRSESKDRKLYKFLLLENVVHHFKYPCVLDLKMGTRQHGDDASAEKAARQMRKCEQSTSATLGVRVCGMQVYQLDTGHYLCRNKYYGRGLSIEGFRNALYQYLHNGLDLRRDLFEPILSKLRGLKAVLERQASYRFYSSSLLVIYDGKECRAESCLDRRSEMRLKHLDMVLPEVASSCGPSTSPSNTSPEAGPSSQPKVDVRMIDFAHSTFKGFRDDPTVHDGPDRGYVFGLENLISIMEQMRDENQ
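ADP-Glo luminescence measures ADP made by human IP6K1 during a 2 h RT reaction with ATP/IP6 (mix at 1.3 mM/130 uM); top library doses 57.5 and 19.1 uM final.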
KDM5B inh: KDM5B demethylase inhibition. Potency, µM (series often up to 57.7 µM), hits mostly inhibitors. KDM5B demethylase, FDH-coupled NADH fluorescence (FDH is formaldehyde dehydrogenase). actives 2.6% (n = 220,000); active means well fitted inhibition curve with a large enough effect; inconclusive means small, poorly fitted or top-dose-only effect; inactive means no such curve, though single readings can be large or run the other way; further: potency means the concentration at half of the fitted maximal effect; 0% is about no effect; nearly all actives have a fitted effect of over 70% in size
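Measured: NADH fluorescence change, 30 min, RT. System: KDM5BΔAP 200 nM final, H3K4me3 peptide, α-KG, Fe(II), ascorbate, NAD⁺ plus FDH, pH 7.5 HEPES. Compounds: titrated, 10 min pre-incubation with enzyme.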
Starred values were filed as active, the others as inactive; i = inactive; u = inconclusive; x = no result given.

SMILES | IP6K1 inh | KDM5B inh
Cn1cc(-c2cnn3c(N)c(Br)c(C4CCCNC4)nc23)cn1 (stereo unspecified) | -9 | x
CCc1c(C)cc(C(=O)N[C@@H]2[C@@H](Cc3ccccc3)[C@H]3OCC[C@@H]23)c(=O)n1C | 11 | 28µM*
Cc1ccc(C(=O)NC2CCCN(c3ccc4nnc(-c5ccccc5)n4n3)C2)cc1 (stereo unspecified) | 19 | x
CCCCc1nn(CC(=O)NC[C@H]2CCc3ccccc3O2)c(=O)n1CC | 12 | i
COCCNC(=O)C1(C)CCc2cnc(Nc3ccccc3)nc21 (stereo unspecified) | -4 | i
CNC(=O)NCc1cccc(OC)c1 | x | i
COc1ccccc1Nc1nc(-c2ccc3c(c2)CCC(=O)N3)cs1 | x | i
O=C(NC1CCCN(c2ccc3nnc(-c4ccccc4)n3n2)C1)c1ccccc1Cl (stereo unspecified) | 1 | x
O=C(NCc1ccc(F)cc1)C1CC(=O)N(c2n[nH]c3ccccc23)C1 (stereo unspecified) | 3 | u
O=c1cc(-c2ccccn2)oc2c(NCc3ccccc3)nccc12 | -20 | 40µM*
COc1ccc2c(c1)C(C[C@H]1CN(C(=O)C(C)(C)C)CC[C@H]1CC(=O)O)=NCC2 | 11 | 35µM*
CSc1ccc(C(C)NC(=O)c2ccc(F)cc2)cc1 (stereo unspecified) | x | i
Cc1cccc(-c2noc(-c3nnn4c3COC(c3ccc(F)cc3)C4)n2)c1 (stereo unspecified) | -10 | i
COc1cc(C(=O)Nc2nc3c(s2)C[C@]2(C)CC[C@@H]4[C@H](OC(=O)[C@H]4C)[C@H]2[C@@H]3C)cc(OC)c1OC | -5 | 28µM*
NC(=O)Cn1ccc2cc(OCC3CCN(C(=O)CC4CC4)CC3)cnc21 | -12 | 35µM*
CCOc1ccc(CCNC(=O)c2cn(C)c3ccc(S(=O)(=O)N4CCCCC4)cc3c2=O)cc1OCC | -27* | u
O=C(c1ccccc1F)N1CCCC2(C1)C(=NC1CCCC1)NC(=O)N2c1cccnc1 (stereo unspecified) | -9 | i
CN(C)Cc1nnc(C2CC(NC(=O)c3cnc4ccccc4n3)C2)n1C (stereo unspecified) | -3 | i
CC(Nc1ccc([N+](=O)[O-])cn1)c1ccc(Cl)cc1Cl (stereo unspecified) | x | i
Cn1ccc2c(C(=O)NCCC(N)=O)nc(-c3cccc(C(F)(F)F)c3)cc21 | -2 | 14µM*
COCCN1Cc2ccc(Nc3ccc(OC)cc3)nc2C(C)(C(=O)NCC2CC2)C1 (stereo unspecified) | 9 | i
OCC1CN(c2ncccn2)CC12CCN(Cc1ccc3[nH]ccc3c1)CC2 (stereo unspecified) | 16 | 22µM*
COc1ccc(-c2cc3c(cn2)CN(Cc2ccncc2)CCN3)cc1 | -18 | 35µM*
O=C(NC1CC1)C1CCN(c2nc3ncccc3o2)CC1 | 10 | x
COc1ccc(C2=NN3C(C2)c2ccccc2OC32CCN(C(C)=O)CC2)c(OC)c1 (stereo unspecified) | x | i
SMILES | IP6K1 inh | KDM5B inh
COc1ccc(-c2cc(C[C@@H]3CC[C@H](O)[C@@H](CN(Cc4cccc(OC)c4)Cc4cccc(OC)c4)O3)no2)cc1 | -3 | u
CCNC(=O)N1CC[C@@H](CC(=O)O)[C@@H](CC2=NCCc3cc(OC)ccc32)C1 | 12 | u
COCc1nc2nc(-c3ccccc3)c(-c3ccc(N4CCN(C)CC4)nc3)cc2n1C | 3 | 35µM*
CN1CCOc2c(C(=O)NCCC(N)=O)cc(-c3ccccc3)cc21 | -10 | 35µM*
CCOC(=O)N1CCC(c2noc3nc(C4CC4)cc(C(=O)NC)c23)CC1 | -13 | x
COCCNC(=O)C1(C)CCc2cnc(Nc3cccc(OC)c3)nc21 (stereo unspecified) | -11 | i
CN1CC2(CCCN(CC3CC3)C2)c2cc(C(=O)NCCc3ccccn3)ccc21 (stereo unspecified) | 2 | 40µM*
CCSc1nc(-c2ccccc2Cl)nc2c1Cc1c(CO)cnc(C)c1O2 | x | i
CN1CCN(Cc2cn3c(=O)n(C)cc(-c4ccccc4F)c3n2)CC1 | 4 | i
COc1ccc(Nc2ccnc(N3CCCC(C(=O)NCCCc4ccccc4)C3)n2)cc1 (stereo unspecified) | 0 | x
O=C(NC1CCCCC1)c1ccc2c(c1)sc1nc(-c3ccc(F)cc3)cn12 | 13 | i
CN(C)C[C@@H]1CN(c2ncccn2)C[C@H]1NC(=O)c1ccncn1 | 5 | 32µM*
COc1ccc(CCc2nc3nccc(-c4cccnc4)n3n2)cc1 | 6 | i
O=[S+]1([O-])NC2(CCN(CC3CC3)CC2)COc2ccccc21 | 15 | u
Cc1noc(-c2cccs2)c1C(=O)NCCC(c1ccccc1)c1ccccc1 | -20 | 35µM*
COCCN1CCC2(C1)CN(C)c1ccc(C(=O)NCCOc3ccccc3)cc12 (stereo unspecified) | 16 | u
CN(C)C(=O)c1ccc2ccnn2c1 | 6 | 32µM*
C=C(C)CSc1nc2c(c(=O)n(C)c(=O)n2C)n1Cc1ccccc1Cl | x | i
O=C(O)C1C2C=CC(C2)C1C(=O)Nc1ccccc1C(F)(F)F (stereo unspecified) | x | i
COc1ccc(Nc2sc(C(=O)c3ccc(Cl)cc3)c(N)c2C(N)=O)cc1 | x | i
COc1ccccc1Nc1ccnc(N2CCN([S+](=O)([O-])c3ccc(C)cc3)CC2)n1 | 8 | x
Cc1ccc(C(=O)N2CCC3(CC2)CN(C(C)C)C3c2ccccc2)s1 (stereo unspecified) | 10 | x
CCNc1ncc(C(=O)N2CCN(CCCCOC)CC2)cn1 | -11 | 25µM*
CCCCOCCCNC(=O)c1c(C)noc1-c1cc(OC)cc(OC)c1 | 20 | u
COc1ncc(-c2cccc(COc3ccc4c(cnn4CC[S+](C)(=O)[O-])c3)c2)cn1 | 9 | 35µM*
SMILES | IP6K1 inh | KDM5B inh
CN1Cc2ccc(NCc3ccccc3)nc2C(C)(C(=O)NCc2cccs2)C1 (stereo unspecified) | -6 | u
O=C(c1cccc2[nH]ccc12)N1CCC2(CC1)CN(c1ncccn1)CC2CO (stereo unspecified) | 11 | 32µM*
CC(Oc1ccccc1)C(=O)NCc1nnc2ccc(-c3ccc(F)cc3)nn12 (stereo unspecified) | 19 | u
C=CCN(CC=C)Cc1ccc(OCc2ccccc2)c(OC)c1 | x | i
O=C1CC2(CCN(Cc3cccnc3)CC2)Oc2ccccc21 | 0 | 35µM*
Cc1cccc2nnc(N3CCN(C(=O)c4ccco4)CC3)n12 | 7 | 22µM*
COc1ccccc1CC(=O)N1CCN(c2cc(-c3ccccc3)[nH]n2)CC1 | 0 | i
C[C@@H]1C(=O)O[C@H]2[C@H]1CC[C@@]1(C)Cc3sc(NC(=O)c4ccc(F)c(Cl)c4)nc3[C@@H](C)[C@H]21 | -7 | 28µM*
CCOC(=O)C1CCN(C(=O)c2cn3cc(-c4ccc(OC)cc4)sc3n2)CC1 | 6 | x
COc1ccc(CN2CCN3C(=O)N(Cc4ccc(C)cc4)C[C@H]3C2)cc1 | -2 | i
COc1cc(-c2nccc3c(=O)cc(N(C)c4ccccc4)oc23)ccn1 | -15 | i
COc1ccc(C(=O)N2C[C@@H]3C[C@H](C2)c2ccc(-c4ccc5ccccc5c4)c(=O)n2C3)cc1 | 4 | 28µM*
COc1ccc2ccc(OCc3cccc(C#N)c3)cc2c1 | x | i
